Experimental data from PubChem BioAssay AID2685 (National Center for Advancing Translational Sciences (NCATS), 2010).
Screen size: about 320,000 compounds; about 2,100 (0.66%) were called active. Inconclusive results (about 53%) are left out. Calls follow the shape of the dose curve; as a rule, active = well fitted inhibition curve with a large enough effect in the signal ratio, with a control signal flat (not every such curve was filed as active); inconclusive = small, poorly fitted or top-dose-only effect, or effect the other way, or a change in a side signal; inactive = flat fitted curve, though single readings scatter; the % refers to the signal ratio. What follows is part of a selection rich in actives, with near analogues and random picks from the rest.

test: qHTS Assay for Lipid Storage Modulators in Drosophila S3 Cells; details: BODIPY lipid droplet fluorescence, 18-24 h, cells fed with added oleic acid; cell number change: measured here: cell count max response; series mostly up to 46.1 µM; lipid storage change, negative = inhibition: at the top concentration;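 as to cell number change: cells counted by Cell Tracker Red CMTPX staining in the red channel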; as to lipid storage change, negative = inhibition: % is scaled to controls: 0 for no effect and ±100 for the full control effect
Method in brief: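 Laser-scanning cytometry quantifies lipid droplet accumulation (500–530 nm total intensity; droplet/cell object ratio) in oleic acid-fed (400 uM added) Drosophila S3 cells treated with a concentration series. 20 uM Triacsin C defined 100% inhibition.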
Potency is read from the fitted curve at half-maximal effect.

SMILES	Potency	cell number change	lipid storage change, negative = inhibition	outcome
CCC(C)NC(=O)CSc1nc2ccccc2c(=O)n1CCCN1CCCCC1 (stereo not given)	–	-2.07%	24.2% (inactive)	–
COc1cc(NC(=S)NCc2cccnc2)cc(OC)c1OC	–	5.48%	7.12% (inactive)	–
CCOCCOc1cccc(C(=O)NC(C)c2ccc3ccccc3c2)c1 (stereo not given)	13 µM (active)	-6.8%	–	–
CCCn1c(N)c(C(=O)CN(C)CC(=O)Nc2cc(C)ccc2C)c(=O)[nH]c1=O	–	15.5%	26.4% (inactive)	–
CC(C)CCNC(=O)CN(C(=O)CCC(=O)Nc1nccs1)C1CCCCC1	1.3 µM (active)	-4.17%	–	–
Fc1ccc(-c2csc(-c3ccncc3)n2)cc1	–	8.89%	4.09% (inactive)	–
CCOC(=O)C1=C(CBr)NC(=O)NC1C (stereo not given)	–	-12.6%	-10.4% (inactive)	–
O=C(/C=C/c1cccs1)c1cc(Cl)ccc1O	–	3.94%	10.1% (inactive)	–
O=C(O)CCN1C(=O)S/C(=C\c2cccnc2)C1=O	–	3.35%	-6.97% (inactive)	–
CCCCC(O)(CCCC)C(=O)NN(C(=O)OC)c1ccccc1	–	0.36%	–	inactive
CC(NC(=O)c1ccccc1NC(=O)CN1CCN(c2ccccc2O)CC1)c1ccccc1 (stereo not given)	8.2 µM (active)	14.4%	–	–
CC1Cc2cc(S(=O)(=O)NCc3ccccc3)ccc2N1C(=O)C1CC1 (stereo not given)	–	-26.2%	-7.65% (inactive)	–
O=C(NCCCc1ccccc1)C1CC(=O)N(c2ccc3c(c2)OCCO3)C1 (stereo not given)	–	12.6%	9.93% (inactive)	–
Cc1cc(NC(=O)c2ocnc2C)no1	–	-15.2%	–	inactive
COC(=O)COc1ccc(S(=O)(=O)N2CCCCCC2)cc1	–	19.9%	9.35% (inactive)	–
NS(=O)(=O)c1ccc(CCNC(=O)c2ccc3c(c2)OCCO3)cc1	–	12.5%	-3.84% (inactive)	–
Cn1c(OCc2ccc3c(c2)OCO3)nc2c1c(=O)n(Cc1ccc(Cl)c(Cl)c1)c(=O)n2C	–	10.2%	-1.56% (inactive)	–
COc1cccc(CC(NC(C)=O)C(=O)NC2CCN(C(=O)c3ccc(Cl)cc3)CC2)c1 (stereo not given)	3.26 µM (active)	-13.3%	–	–
CC1CN(C(=O)c2cccc(C(=O)N3CC(C)OC(C)C3)c2)CC(C)O1 (stereo not given)	18.4 µM (active)	7.82%	–	–
CS(=O)(=O)N1CCC(C(=O)Nc2ccc(Cl)c(Cl)c2)CC1	–	-6.77%	17.7% (inactive)	–
CC1=NN(C(N)=S)C(=O)C1N=Nc1ccccc1C (stereo not given)	–	2.36%	2.34% (inactive)	–
CNc1nc(N)nc(-c2cc(Cl)ccc2OC)n1	–	-0.358%	22.3% (inactive)	–
C/C(=N\NC(=O)Cc1c(Cl)cccc1Cl)c1cccnc1	–	–	24.2% (inactive)	–
O=C1CCCc2ccccc2N1Cc1ccc(Cl)cc1	–	-1.32%	-16.9% (inactive)	–

SMILES	Potency	cell number change	lipid storage change, negative = inhibition	outcome
CN(c1ccccc1)S(=O)(=O)c1ccc(C(=O)OCC(=O)N2CCOCC2)cc1	–	–	–	inactive
CCn1nc(C)cc1C(=O)N1CCc2c([nH]c3ccccc23)C1c1cc(F)ccc1F (stereo not given)	–	8.47%	-9.5% (inactive)	–
O=[N+]([O-])c1cccc(S(=O)(=O)N/N=C/c2ccc(O)cc2)c1	–	–	-15% (inactive)	–
CC(=O)Nc1ccc(NC(=O)Nc2cc(C)cc(C)c2)cc1	–	7.61%	-8.79% (inactive)	–
C/C(=C\C=C(C#N)C#N)c1cc(C#N)c(N)o1	16.4 µM (active)	-22.3%	–	–
CS(=O)(=O)c1ccc(C(=O)NCc2ccccc2F)cc1	–	16.1%	4.1% (inactive)	–
CC(C)=C1C2CCC1C(C(=O)NCc1ccccc1)C2C(=O)O (stereo not given)	25.9 µM (active)	-4.67%	–	–
COc1cc(C(=O)NCc2nnc(SCC(=O)Nc3cccc(C(F)(F)F)c3)o2)cc(OC)c1OC	9.2 µM (active)	-27.5%	–	–
CCCCOC(=O)c1ccc(NC(=O)C(CCS(C)(=O)=O)NC(C)=O)cc1 (stereo not given)	–	13%	-3.02% (inactive)	–
COc1ccccc1C(=O)Nc1cccc(N(C)S(C)(=O)=O)c1	–	-2.55%	8.7% (inactive)	–
Cc1c(CC(=O)O)c(=O)oc2cc3c(cc12)CCC(C)(C)O3	–	4.46%	0.884% (inactive)	–
O=C(O)c1ccccc1C(=O)NNc1ccc(Cl)cc1	–	6.32%	8.58% (inactive)	–
CC(=O)Nc1ccc(S(=O)(=O)Nc2cccc(-c3ccc4nncn4n3)c2)cc1	0.731 µM (active)	-19.1%	–	–
O=C(O)CCCC(=O)Nc1ccccc1C(=O)N1CCCC1	4.61 µM (active)	0.517%	–	–
Cc1nnc2c(NCCc3ccccc3)nc3ccccc3n12	–	6.11%	6.56% (inactive)	–
O=C(Oc1ccc(/C=N/O)cc1)c1ccccc1Cl	–	-11.5%	14.4% (inactive)	–
COc1ccc(OCCn2ccnc2)cc1	–	-2.55%	–	inactive
O=C(NC1(Cc2ccc(O)cc2)CCCCC1)c1ccccc1	5.17 µM (active)	-23.1%	–	–
CCC(=O)Nc1c2c(nn1-c1ccc(OC)cc1)CS(=O)C2 (stereo not given)	–	-17%	–	inactive
C[C@H](NC(=O)c1nc[nH]c1C(=O)N[C@@H](Cc1ccccc1)C(=O)OCc1ccccc1)c1ccccc1	–	–	–	inactive
O=C(O)c1cc(-c2cccnc2)nc2ccc(Br)cc12	–	9.56%	0.173% (inactive)	–
COc1ccc(C2CC3(CC(C)(C)NC(=S)N3)Oc3cc(O)cc(C)c32)cc1 (stereo not given)	–	-1.84%	22% (inactive)	–
CCc1nnc(SCC(=O)Nc2nccs2)n1CC	–	1.52%	–	inactive
